# Reference: PMC11062922 (Nature Chemical Biology, 2023)
# Like-named read-outs stand apart in the source and are kept apart here.
# Legend:
# Design in all cases: species or system human, MV4-11 + K-562 + COLO205 + SK-N-BE2 + OVCAR-8
# BUB1 = conditions: read-out: apparent Kd, n = 1
# CSNK1A1 = conditions: read-out: apparent Kd; compound concentrations:100 nM and 1000 nM (sheet 'Samples'); n = 1
# MAPK9 = conditions: read-out: apparent Kd, n = 1
# MAPKAPK2 = conditions: read-out: apparent Kd, n = 1
# NLK = conditions: read-out: apparent Kd; compound concentrations:100 nM and 1000 nM (sheet 'Samples'); n = 1
# EPHA4 = conditions: read-out: apparent Kd, n = 1
# EPHB2 = conditions: read-out: apparent Kd, n = 1
# EPHB4 = conditions: read-out: apparent Kd, n = 1
# DJA1 = test system: T1, DJA1; conditions: read-out: apparent Kd, compound concentrations: 100 nM and 1000 nM (sheet 'Samples'), n = 1
# T1 construct: gene DNAJA1
# MAP4K5 = conditions: read-out: apparent Kd, compound concentrations: 100 nM and 1000 nM (sheet 'Samples'), n = 1
# ACVR2B = conditions: read-out: apparent Kd; compound concentrations: 100 nM and 1000 nM (sheet 'Samples'), CATDS: 2.76899291361602E-2; n = 1
# EPHA2 = conditions: read-out: apparent Kd, compound concentrations: 100 nM and 1000 nM (sheet 'Samples'), n = 1
# TGFBR2 = conditions: read-out: apparent Kd, n = 1
# NQO1 = conditions: read-out: apparent Kd, n = 1
# TAOK1 = conditions: read-out: apparent Kd, n = 1
# PDGFRB = conditions: read-out: apparent Kd, compound concentrations: 100 nM and 1000 nM (sheet 'Samples'), n = 1
# PRKD3 = conditions: read-out: apparent Kd, n = 1
# NQO2 = conditions: read-out: apparent Kd, compound concentrations: 100 nM and 1000 nM (sheet 'Samples'), n = 1
# PDXK = conditions: read-out: apparent Kd; compound concentrations: 100 nM and 1000 nM (sheet 'Samples'), CATDS: 9.7216683357623401E-2; n = 1
# [1] = compound concentrations:100 nM and 1000 nM (sheet 'Samples')
structure (smiles),measurement,setting,value
CNc1nccc(-c2c(-c3ccc(F)cc3)ncn2C2CCN(C)CC2)n1 [SB-222903],potency estimated from few doses,BUB1; [1],1920 nM
same,potency estimated from few doses,CSNK1A1,139 nM
same,potency estimated from few doses,MAPK9; [1],462 nM
same,potency estimated from few doses,MAPKAPK2; [1],49 nM
same,potency estimated from few doses,NLK,19.1 nM
COc1cc2ncn(-c3cc(OCCCc4ccccc4)c(C(N)=O)s3)c2cc1OC [GSK205189A],potency estimated from few doses,EPHA4; [1],1250 nM
same,potency estimated from few doses,EPHB2; [1],697 nM
same,potency estimated from few doses,EPHB4; [1],636 nM
Nc1ncc(-c2cn[nH]c2)c2scc(-c3ccc4c(c3)CCN4C(=O)Cc3ccccc3)c12 [GSK2593067A],potency estimated from few doses,DJA1; CATDS: 0.221714333862437,118 nM
same,potency estimated from few doses,MAP4K5; CATDS: 8.2420323237496707E-2,674 nM
CS(=O)(=O)Cc1ccc(Nc2nccc(-c3c(-c4cccc(NC(=O)c5c(F)cccc5F)c4)nn4ccccc34)n2)cc1 [GSK323543A],potency estimated from few doses,"MAPKAPK2; compound concentrations: 100 nM and 1000 nM (sheet 'Samples'), CATDS: 7.72685747843148E-2",870 nM
Cc1ccc(O)cc1Nc1ccnc2ccc(C(C)(C)C)cc12 [GW856805X],potency estimated from few doses,ACVR2B,1250 nM
same,potency estimated from few doses,EPHA2; CATDS: 8.0596912814025104E-2,18.5 nM
same,potency estimated from few doses,"EPHA4; compound concentrations: 100 nM and 1000 nM (sheet 'Samples'), CATDS: 7.4195620286495498E-2",22 nM
same,potency estimated from few doses,"EPHB2; compound concentrations: 100 nM and 1000 nM (sheet 'Samples'), CATDS: 6.5287043089823998E-2",29.3 nM
same,potency estimated from few doses,"EPHB4; compound concentrations: 100 nM and 1000 nM (sheet 'Samples'), CATDS: 0.113366992887299",9.72 nM
same,potency estimated from few doses,"TGFBR2; compound concentrations: 100 nM and 1000 nM (sheet 'Samples'), CATDS: 3.9995494154685202E-2",130 nM
CN(C)Cc1ccc(-c2ccc3c(Nc4ccc(Oc5ccccn5)cc4)ccnc3c2)o1 [GW567148X],potency estimated from few doses,"EPHA4; compound concentrations: 100 nM and 1000 nM (sheet 'Samples'), CATDS: 2.1324962018011699E-2",824 nM
same,potency estimated from few doses,"EPHB2; compound concentrations: 100 nM and 1000 nM (sheet 'Samples'), CATDS: 2.3863521838316901E-2",615 nM
same,potency estimated from few doses,"EPHB4; compound concentrations: 100 nM and 1000 nM (sheet 'Samples'), CATDS: 2.5851405238779799E-2",509 nM
Fc1ccc(-c2c(-c3ccncc3)[nH]c3nccnc23)cc1 [RO1155697-000],potency estimated from few doses,BUB1; [1],1970 nM
same,potency estimated from few doses,CSNK1A1,667 nM
same,potency estimated from few doses,MAPK9; [1],368 nM
same,potency estimated from few doses,NQO1; [1],1590 nM
same,potency estimated from few doses,TAOK1; [1],1150 nM
CN1CCN(Cc2ccc(NC(=O)Nc3ccc(N(C)c4ccnc(Nc5ccc(CS(C)(=O)=O)cc5)n4)cc3)cc2)CC1.Cl [GW827654A],potency estimated from few doses,PDGFRB; CATDS: 3.4418079191200303E-2,1860 nM
N#Cc1cccc(Nc2nccc(-c3cnn4ncccc34)n2)c1 [GW778894X],potency estimated from few doses,CSNK1A1,731 nM
same,potency estimated from few doses,NLK,1560 nM
same,potency estimated from few doses,TGFBR2; [1],35.7 nM
Cc1cc(O)cc(C)c1/C=C/c1cncc(-c2nn[nH]n2)c1.Cl [GW441806A],potency estimated from few doses,EPHA2; CATDS: 4.6112446535010898E-2,1310 nM
CNC(=O)c1ccccc1Nc1nc(Nc2cccc(CS(C)(=O)=O)c2)ncc1C.O=CO [GSK1520489A],potency estimated from few doses,EPHA2; CATDS: 2.7940284559804102E-2,66.2 nM
same,potency estimated from few doses,"MAPK9; compound concentrations: 100 nM and 1000 nM (sheet 'Samples'), CATDS: 1.0219205948468601E-2",1170 nM
same,potency estimated from few doses,PDGFRB; CATDS: 9.8482456119854799E-3,1420 nM
CN1CCc2ccc(Nc3nccc(-c4c(-c5cccc(NC(=O)c6c(F)cccc6F)c5)nc5ccccn45)n3)cc2C1.Cl [GSK1010829B],potency estimated from few doses,MAP4K5; CATDS: 3.0196131161379001E-2,2130 nM
same,potency estimated from few doses,"TAOK1; compound concentrations: 100 nM and 1000 nM (sheet 'Samples'), CATDS: 4.1687643746907199E-2",830 nM
CC(C)c1nc(-c2cccc(NS(=O)(=O)c3c(F)cccc3F)c2F)c(-c2ccnc(Nc3ccc(N4CCOCC4)nc3)n2)s1 [GSK2008607A],potency estimated from few doses,"BUB1; compound concentrations: 100 nM and 1000 nM (sheet 'Samples'), CATDS: 2.5044910199505301E-2",721 nM
same,potency estimated from few doses,"PRKD3; compound concentrations: 100 nM and 1000 nM (sheet 'Samples'), CATDS: 2.5792208741447099E-2",671 nM
Nc1nc(N)c2nc(-c3ccccc3)[nH]c2n1 [SKF-12778],potency estimated from few doses,CSNK1A1,972 nM
same,potency estimated from few doses,MAPK9; [1],2000 nM
same,potency estimated from few doses,NLK,1660 nM
CC(C)c1nc(-c2ccc(F)c(NS(=O)(=O)c3c(F)cccc3F)c2)c(-c2ccnc(Nc3ccc(N4CCOCC4)nc3)n2)s1 [GSK1804250A],potency estimated from few doses,BUB1; [1],553 nM
same,potency estimated from few doses,PRKD3; [1],510 nM
COc1ccc(C2=C(c3cn(C)c4ccccc34)C(=O)NC2=O)cc1OC [RO3206363-000],potency estimated from few doses,DJA1; CATDS: 3.2513241063347201E-2,1710 nM
same,potency estimated from few doses,"EPHB2; compound concentrations: 100 nM and 1000 nM (sheet 'Samples'), CATDS: 3.4039918374270103E-2",1430 nM
same,potency estimated from few doses,"MAPK9; compound concentrations: 100 nM and 1000 nM (sheet 'Samples'), CATDS: 8.8329407260920895E-2",133 nM
same,potency estimated from few doses,NQO2; CATDS: 4.2100406306544602E-2,722 nM
Cc1ccc(NC(=O)Nc2ccccc2)cc1-c1ccc(C(=O)Nc2ccncc2)cc1 [GSK1398471A],potency estimated from few doses,PDGFRB; CATDS: 0.100538994858546,1940 nM
COc1cccc(C2=C(c3cn(C)c4c(C)cccc34)C(=O)NC2=O)c1 [RO3301012-000],potency estimated from few doses,"NQO1; compound concentrations: 100 nM and 1000 nM (sheet 'Samples'), CATDS: 0.106114123885474",1550 nM
same,potency estimated from few doses,PDXK,2000 nM
Cl.Fc1cccc(COc2ccc(Nc3ncnc4cc(-c5ccc[nH]5)sc34)cc2Cl)c1 [GW693881A],potency estimated from few doses,NQO2; CATDS: 0.24245202120631801,560 nM
